Measured values as given in PubChem BioAssay (NCATS).
Records with an inconclusive call do not appear. This is one part of the list. Activity calls are given as the source filed them. Unless noted, calls come from the whole dose curve; as a rule, active = well fitted curve in the direction sought with a large enough effect; inconclusive = small, poorly fitted or top-dose-only effect, or another doubt; inactive = no such curve, though single readings can be large; an effect the other way counts as inactive or inconclusive.

Key:
[1] = qHTS Assay for Identifying Gametocytocidal Compounds (AID 743244);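 note: % is set by controls: 0 for no effect and ±100 for the full control effect; actives lower the fluorescent signal which means gametocytes are killed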; settings: P. falciparum 3D7 stage III-V gametocytes, alamarBlue, 72 h; stronger effect = lower value
How it was run: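 3D7 gametocytes, stages III–V, 20,000/well; cpd 72 h, 37 °C/5% CO2; + alamarBlue 24 h; fluor. Ex 525/Em 598.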

[2] = molecular target: DNA polymerase eta (Homo sapiens) (UniProt Q9Y253); experiment: qHTS for Inhibitors of Polymerase Eta: Confirmatory Assay for Cherry-picked Compounds (AID 720502); settings: Pol eta primer extension, TAMRA/BHQ fluorescence, 10 min; note: potency is the fitted concentration of half-maximal effect
Chain of DNA polymerase eta (Homo sapiens) (Q9Y253 whole entry, looked up): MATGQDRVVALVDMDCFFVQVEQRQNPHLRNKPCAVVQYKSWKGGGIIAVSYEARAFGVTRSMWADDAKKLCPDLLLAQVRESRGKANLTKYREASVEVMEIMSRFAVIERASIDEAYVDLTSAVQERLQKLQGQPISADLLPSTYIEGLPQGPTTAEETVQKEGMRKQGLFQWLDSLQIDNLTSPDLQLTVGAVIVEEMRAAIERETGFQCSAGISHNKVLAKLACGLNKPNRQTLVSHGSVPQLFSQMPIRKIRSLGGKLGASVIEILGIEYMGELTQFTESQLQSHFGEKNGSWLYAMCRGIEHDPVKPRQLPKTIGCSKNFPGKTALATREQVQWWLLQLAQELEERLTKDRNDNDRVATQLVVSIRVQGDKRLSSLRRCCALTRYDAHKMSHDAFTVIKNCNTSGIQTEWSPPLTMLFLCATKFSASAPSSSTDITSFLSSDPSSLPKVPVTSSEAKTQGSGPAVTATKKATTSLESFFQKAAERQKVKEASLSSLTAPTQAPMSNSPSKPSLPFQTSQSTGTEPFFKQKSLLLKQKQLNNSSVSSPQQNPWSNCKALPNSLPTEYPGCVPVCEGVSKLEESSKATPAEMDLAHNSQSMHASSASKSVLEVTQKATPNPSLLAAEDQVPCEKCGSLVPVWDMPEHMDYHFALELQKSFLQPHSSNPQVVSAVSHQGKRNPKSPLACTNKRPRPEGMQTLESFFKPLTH
How it was run: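 10 nM Pol eta + cpd, 15 min RT; start w/ 50 nM final primer/TAMRA-reporter/BHQ-2-template substrate; kinetic read 0 and 10 min, ex 525/em 598 nm. Buffer-only wells = negative control.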

[3] = qHTS profiling for inhibitors of Plasmodium falciparum (3D7) proliferation (AID 743322);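 note: infected erythrocytes exposed to compound for 72 h before lysis; 100% = DMSO vehicle wells and 0% = 0.29 µM artemisinin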; settings: P. falciparum 3D7 proliferation; at 28.7 µM (top of the series)
How it was run: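 Erythrocytes infected with P. falciparum (0.3% parasitemia, 2.5% hematocrit) incubated with compounds 72 h at 37 C, 5% CO2. Lysis with saponin/Triton buffer containing SYBR Green I, overnight at room temperature in the dark; DNA fluorescence (485/535 nm) normalised to 0.29 uM artemisinin and DMSO.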

[4] = qHTS profiling for inhibitors of Plasmodium falciparum (DD2) proliferation (AID 743323; call rule not given here); settings: lower = more inhibition; at 28.7 µM (top of the series)
How it was run: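 1536-well qHTS; infected RBCs 0.3% parasitemia/2.5% Hct final; cpd 72 h 37 C 5% CO2; lysis buffer + SYBR Green I, o/n RT dark; FI 485/535; norm. to 0.29 uM artemisinin and DMSO, plate-stack corrected.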

[5] = qHTS profiling for inhibitors of Plasmodium falciparum (HB3) proliferation (AID 743324); settings: Plasmodium falciparum HB3 blood-stage proliferation; at 28.7 µM (top of the series);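 note: 100% = DMSO vehicle wells and 0% = artemisinin-treated control wells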
How it was run: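 P. falciparum HB3 grown in erythrocytes (0.3% parasitemia, 2.5% hematocrit final) with compound for 72 h at 37 C, 5% CO2. Parasite DNA detected by SYBR Green after saponin/triton lysis overnight; normalized to 0.29 uM artemisinin and DMSO.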

CC(O)[C@@H]1NC(=O)[C@H](CCCCN)NC(=O)[C@@H](Cc2c[nH]c3ccccc23)NC(=O)[C@H](Cc2ccccc2)NC(=O)[C@@H](NC(=O)[C@H](N)Cc2ccccc2)CSSC[C@@H](C(=O)N[C@H](CO)[C@@H](C)O)NC1=O (stereo partly drawn)
max response [1]: -8.72% (inactive)

NC[C@@H]1O[C@H](O[C@H]2[C@@H](O)[C@H](O[C@@H]3[C@@H](O)[C@H](N)C[C@H](N)[C@H]3O[C@H]3O[C@H](CN)[C@@H](O)[C@H](O)[C@H]3N)O[C@@H]2CO)[C@H](N)[C@@H](O)[C@@H]1O
max response [1]: -12% (inactive)

Cc1ccc2cc(/C=N/Nc3ccc(C(=O)O)cc3)c(Cl)nc2c1
Potency [2]: 30.1 µM (active)

CN(C)c1cc(NC(=O)CNC(C)(C)C)c(O)c2c1C[C@H]1C[C@H]3[C@H](N(C)C)C(=O)C(C(N)=O)=C(O)[C@@]3(O)C(=O)C1=C2O
max response [1]: 7.63% (inactive)

O=C([C@H](Cc1ccc(O[S+](=O)([O-])c2cccc3cccnc23)cc1)N[S+](=O)([O-])c1cccc2cnccc12)N1CCN(c2ccccc2)CC1
remaining parasite growth % (stronger effect = lower value) [3]: -0.402% | activity, percent of control [4]: 1.4% | remaining proliferation (% of control), lower = more inhibition [5]: 0.212%

NC(CSC(c1ccccc1)(c1ccccc1)c1ccc(-c2ccccc2)cc1)C(=O)O (stereo not drawn)
Potency [2]: 75.7 µM (active)

O=C([C@H](Cc1ccc(O[S+](=O)([O-])c2ccccn2)cc1)N[S+](=O)([O-])c1cccc2cnccc12)N1CCN(c2ccccc2)CC1
remaining parasite growth % (stronger effect = lower value) [3]: -0.962% | activity, percent of control [4]: 2.47% | remaining proliferation (% of control), lower = more inhibition [5]: 0.0492%

C[C@@H]1Cc2c([nH]c3cc(Cl)c(F)cc23)[C@]2(N1)C(=O)Nc1ccc(Cl)cc12
remaining parasite growth % (stronger effect = lower value) [3]: -0.966% | activity, percent of control [4]: 0.0887% | remaining proliferation (% of control), lower = more inhibition [5]: -0.181%

O=C([C@H](Cc1ccc(O[S+](=O)([O-])c2cccnc2)cc1)N[S+](=O)([O-])c1cccnc1)N1CCN(c2ccccc2)CC1
remaining parasite growth % (stronger effect = lower value) [3]: 15.8% | activity, percent of control [4]: 16.7% | remaining proliferation (% of control), lower = more inhibition [5]: 3.22%

CCCCC(F)(F)[C@@]1(O)CC[C@H]2[C@@H](CC(=O)[C@@H]2CCCCCCC(=O)O)O1
max response [1]: 2.98% (inactive)
